KB-V1 cytotox – KB-V1 MDR subline cytotoxicity | KB-V1 MDR cells viability, CellTiter-Glo, 72 h | Potency, µM (doses to about 46.1 µM), actives largely listed as cytotoxic | 3.4% of 400,000 active; note: nearly all actives have a fitted effect of over 60% in size
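In this primary screen, KB-V1 cells overexpressing P-gp are incubated with library compounds (lowest to highest concentration) for 72 h at 37 degrees C before a luminescent ATP viability read.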
KB-3-1 tox – kills parental KB-3-1 adenocarcinoma cells; KB-3-1 viability, CellTiter-Glo ATP luminescence, 72 h; Potency, µM (top dose mostly 46.1 µM), actives largely listed as cytotoxic; 1.4% of 400,000 active; note: nearly all actives have a fitted effect of over 60% in size
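Here the drug-naive KB-3-1 line serves as comparator for MDR sub-line selectivity; cells received compound titrations, 72 h at 37 °C, then CellTiter-Glo readout.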
MCF10A rereplic – induces DNA re-replication in MCF 10a normal breast cells; MCF 10A DNA re-replication, Hoechst nuclear intensity, 48 h; Potency, µM (titrated, usually from 46.1 µM), usual class: activators; 2.9% of 350,000 active; note: nearly all actives have a fitted effect of over 50% in size
D3 antag – antagonists of human D3 dopamine receptor; P35462; D3R cells, DiscoveRx beta-arrestin luminescence, antagonist mode; hits give low values; max response, negative = inhibition, %; 2.5% of 360,000 active; AID 652054; in the data active = max response below about -50%; inconclusive = no clear call, values can overlap the other calls
Target sequence (P35462 whole entry, looked up): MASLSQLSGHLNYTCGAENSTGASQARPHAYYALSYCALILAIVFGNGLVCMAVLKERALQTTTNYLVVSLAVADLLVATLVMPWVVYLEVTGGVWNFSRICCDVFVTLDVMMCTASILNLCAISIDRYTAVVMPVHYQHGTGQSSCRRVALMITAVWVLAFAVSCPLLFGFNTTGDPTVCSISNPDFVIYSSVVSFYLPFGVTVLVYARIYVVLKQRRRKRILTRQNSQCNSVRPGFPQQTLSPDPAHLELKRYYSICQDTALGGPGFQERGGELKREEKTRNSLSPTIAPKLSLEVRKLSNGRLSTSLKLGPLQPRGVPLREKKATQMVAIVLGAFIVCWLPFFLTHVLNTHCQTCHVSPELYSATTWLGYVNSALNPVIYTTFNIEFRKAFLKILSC
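Cells expressing the human receptor were seeded at 1500 cells/well, incubated overnight at 37 degrees C in 5% CO2, then exposed to library compounds with dopamine controls for 90 minutes at 37 degrees C before luminescent detection.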
SW480 rereplic – induces DNA re-replication in SW480 colon adenocarcinoma cells | 1.8% of 340,000 active | Potency, µM (doses to about 46.1 µM), hits mostly activators | SW480 DNA re-replication, Hoechst DNA content imaging, 48 h | AID 624297; note: nearly all actives have a fitted effect of over 55% in size
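DNA re-replication was detected as more nuclei of elevated Hoechst intensity after 48 hr exposure to compound (23 nL pinned per well of 250 cells).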
DRD3 agonist – agonists of human D3 dopamine receptor | P35462 | AID 652048 | 0.58% of 410,000 active | max activation, % | D3R DiscoveRx beta-arrestin cells, luminescence, 90 min; in the data active = max activation above about 30%
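Agonist-mode cell screen: cells plated at 1500/well and incubated overnight at 37 °C, then exposed to library compounds for 90 min at 37 °C. Detection reagent was added for 30–60 min at room temperature, and luminescence was read.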
Each line names hits and unclear results; the compound was inactive in the other large screens. Most compounds without a hit are left out; they make up all but 8.9% or so of the library. Unless noted, calls come from the whole dose curve; as a rule, active = well fitted curve in the direction sought with a large enough effect; inconclusive = small, poorly fitted or top-dose-only effect, or another doubt; inactive = no such curve, though single readings can be large; an effect the other way counts as inactive or inconclusive.

O=C(CCN1CCCCCC1)Nc1cccc(Cl)c1	D3 antag -142.8
COc1cccc(CNC(=O)Cn2c(=O)ccc3cc(S(=O)(=O)N4CCC(C)CC4)ccc32)c1	none (no result: MCF10A rereplic, D3 antag, SW480 rereplic)
CC(=O)C1CCC2C3CCC4=CC(=O)CCC4(C)C3(F)C(O)CC12C (stereo unspecified)	KB-V1 cytotox 5.2µM, KB-3-1 tox inconclusive
OCc1ccccc1CNCc1ccccc1	none
S=c1[nH]nc(C2CCCCC2)n1/N=C/c1ccc(Br)s1	MCF10A rereplic 18µM, SW480 rereplic inconclusive
COc1ccc2cc(/C=C/C(=O)N3CCN(CC(=O)N4CCCCCC4)CC3)ccc2c1	KB-V1 cytotox 14.6µM, DRD3 agonist 35.8
O=C(NCc1ccccc1)C1c2ccccc2OCC(=O)N1Cc1cccnc1 (stereo unspecified)	D3 antag -61 (no result: MCF10A rereplic, SW480 rereplic)
O=C(CCCCC(=O)Nc1ccccc1Cl)Nc1ccccc1Cl	SW480 rereplic 2.9µM
COc1cccc(OCC(=O)N(C)Cc2nc(-c3cccc(C)c3)no2)c1	KB-V1 cytotox 23µM
CN=c1scc(-c2ccc(OC)cc2)n1/N=C(\C)c1cccnc1	KB-V1 cytotox inconclusive, KB-3-1 tox inconclusive, DRD3 agonist 35
CCOc1ccc2[nH]c(SCC(=O)OC)c([N+](=O)[O-])c2c1	MCF10A rereplic inconclusive, D3 antag -53
C=CCN(C(=O)C1CC(=O)N(C2CCCC2)C1)c1nc(-c2ccc(S(C)(=O)=O)cc2)cs1 (stereo unspecified)	KB-V1 cytotox 2.9µM, KB-3-1 tox 18µM
Cc1cccc(NC(=O)C2CCN(S(=O)(=O)c3ccc(F)cc3)CC2)c1C	KB-V1 cytotox inconclusive (no result: MCF10A rereplic, D3 antag, SW480 rereplic)
CCOc1ccc2c(c1)c(=O)c(C(=O)c1ccc(CC)cc1)cn2CC(=O)Nc1cccc(Cl)c1	none (no result: MCF10A rereplic, D3 antag, SW480 rereplic)
CCCC(=O)Nc1c(I)cc(I)c(C[C@H](CC)C(=O)O)c1I	none (no result: KB-V1 cytotox, KB-3-1 tox, D3 antag, DRD3 agonist)
CCOC(=O)c1c(C)n(C)c2ccc(OCC(O)CN(CC)CC)cc12 (stereo unspecified)	KB-V1 cytotox inconclusive, MCF10A rereplic inconclusive, D3 antag -53.7, SW480 rereplic inconclusive
O=C(Cn1c(=O)nc(-c2ccccc2)c2ccccc21)Nc1ccc(Cl)c(C(F)(F)F)c1	none (no result: KB-V1 cytotox, KB-3-1 tox, MCF10A rereplic, D3 antag, SW480 rereplic)
Cc1cc(C)nc(N/C=C(\C#N)C(=O)c2cccc(CSc3ccccc3)c2)n1	none (no result: MCF10A rereplic, D3 antag, SW480 rereplic, DRD3 agonist)
CNC(=O)/C(C#N)=C1\SC(Cc2ccc(F)cc2)C(=O)N1c1ccccc1C (stereo unspecified)	none
CC(=O)Oc1ccc(C23c4ccccc4C2(OC(C)=O)c2cc(OC(C)=O)ccc23)cc1 (stereo unspecified)	KB-V1 cytotox inconclusive, KB-3-1 tox inconclusive, MCF10A rereplic 5.17µM, SW480 rereplic 18.4µM
CC1CCCN(S(=O)(=O)c2ccc(NC(=O)C3CCN(C(=O)c4ccco4)CC3)cc2)C1 (stereo unspecified)	KB-V1 cytotox inconclusive
CC1CN(CCCCOc2ccc3ccccc3c2)CC(C)O1 (stereo unspecified)	MCF10A rereplic inconclusive, D3 antag inconclusive
Cc1cc(C)c(S(=O)(=O)Nc2ccc3c4c(cccc24)CC3)c(C)c1	KB-V1 cytotox 1.3µM, KB-3-1 tox 0.73µM, MCF10A rereplic 0.37µM, D3 antag inconclusive, SW480 rereplic inconclusive
CCN1C(=O)c2ccccc2S(=O)c2ccc(C(=O)NCCN(CC(C)C)CC(C)C)cc21 (stereo unspecified)	D3 antag -65
COc1ccc(OC)c(CNC(=O)c2ccc(N3Cc4ccccc4Oc4ncccc43)s2)c1	none (no result: MCF10A rereplic, D3 antag, SW480 rereplic)
CCOC(=O)c1cc(NC(=O)c2ccc(F)cc2)c(=O)n2c1oc1ccc(Cl)cc12	none (no result: MCF10A rereplic, D3 antag, SW480 rereplic)
CCOC(=O)CC1(CC(=O)OCC)NC(=O)c2c(C)sc(C(=O)OCC)c2N1	none
CCOC(=O)c1sc(NC(=O)c2cc(-c3ccccc3)nc3ccccc23)c(C#N)c1C	KB-V1 cytotox inconclusive, KB-3-1 tox 15µM, MCF10A rereplic 2.6µM
COc1cccc(/C=N/NC(=O)c2nnn(-c3nonc3N)c2C(C)C)c1OCc1ccc(F)cc1	MCF10A rereplic 21µM, SW480 rereplic inconclusive
Cc1cc(SCc2ccc([N+](=O)[O-])cc2)nc(=O)[nH]1	MCF10A rereplic inconclusive

From PubChem
